Measurements published in PubChem BioAssay AID686940 (The Scripps Research Institute Molecular Screening Center, 2013).
The whole screen tested about 370,000 compounds, of which about 2,600 (0.7%) were called active. What follows is part of a selection rich in actives, with near analogues and random picks from the rest. A number with no mark means an inactive call.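 The calls were made as follows: active = inhibition above a per-plate cutoff, mean inhibition of test wells between control levels plus 3 SD (cut at about 38% in these data); inactive = the rest.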

These molecules were tested against COUP transcription factor 2 (Homo sapiens) (UniProt P24468) (assay: COUP-TFII reporter suppression in human cells – cell-based, luciferase reporter, HEK293T, luminescence, primary screen (AID 686940;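 also: cells cotransfected with COUP-TFII expression vector driving the NGFI-A reporter; 0% = median of COUP-TF2 test wells and 100% = reporter-only cells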)). Conditions: HEK293T NGFI-A luciferase reporter, at 8.6 µM, active compounds read high.
Sequence of COUP transcription factor 2 (Homo sapiens) (P24468 whole entry, looked up): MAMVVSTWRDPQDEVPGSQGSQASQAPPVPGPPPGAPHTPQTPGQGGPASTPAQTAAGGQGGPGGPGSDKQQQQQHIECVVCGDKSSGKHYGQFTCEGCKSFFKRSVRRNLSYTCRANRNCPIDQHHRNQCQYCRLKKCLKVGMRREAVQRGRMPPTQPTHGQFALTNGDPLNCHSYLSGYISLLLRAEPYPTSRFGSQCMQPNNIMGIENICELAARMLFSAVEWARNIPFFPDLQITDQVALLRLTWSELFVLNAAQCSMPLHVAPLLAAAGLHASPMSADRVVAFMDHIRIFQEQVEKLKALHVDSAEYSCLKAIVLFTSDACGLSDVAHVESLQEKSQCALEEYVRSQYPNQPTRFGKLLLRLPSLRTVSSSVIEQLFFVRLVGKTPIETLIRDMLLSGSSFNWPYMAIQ

Compound | inhibition
O=C(NCCc1ccc(F)cc1)c1ccc(S(=O)(=O)N2CCCCC2)cc1 | -1.06%
O=C(CN1CCC(NC(=O)NCc2ccccc2)CC1)Nc1ccc2c(c1)OCCO2 | -8.81%
O=C(c1cncc(Br)c1)N1CCN(c2ccc([N+](=O)[O-])cc2)CC1 | 9.04%
CC(=O)N1CCCc2cc(S(=O)(=O)N3CCCC(C(=O)N4CCN(c5cccc(Cl)c5)CC4)C3)ccc21 (centres undefined) | 76.9% (active)
C=CCN1C(=O)[C@H](CC(=O)N2CCN(C(=O)OCC)CC2)[C@@]2(C(=O)OCC)CCCC=C12 | -10.2%
COc1cccc(CNc2ncc(-c3ccccc3)n2C)c1 | -0.1%
O=C1CC[C@@H](COc2ccc3[nH]cc(-c4ccccc4)c3c2-c2ccccc2)N1 | -9.36%
COc1cc(C(=O)NCC(=O)N2CC=C(c3ccccc3)CC2)cc(OC)c1OC | 9.83%
CC[C@@H](C)[C@H](NC(=O)CCc1c(C)c2cc3c4c(oc3c(C)c2oc1=O)CCCC4)C(=O)O | 39.7% (active)
CN(C(=O)c1cccc(NC(=O)Cc2ccc([N+](=O)[O-])cc2)c1)C1CCC1 | 33.2%
C=CCn1c(C)cc(C2=NNC(=NCC)SC2)c1C | 94.5% (active)
COc1cc(C(=O)NCc2nnc(SCC(=O)c3ccc(Cl)cc3)o2)cc(OC)c1OC | 7.38%
CN(C)Cc1cn(-c2ccc(-c3noc4c3C(=O)N(CC(=O)N3CCOCC3)CC4)cc2)nn1 | 6.87%
Cc1ccc(C)c(NC(=O)CCS(=O)(=O)c2ccccc2)c1 | -5.81%
C=CCN1C(=O)[C@@H](CC(=O)N2CCN(C(=O)c3ccco3)CC2)[C@]2(C(=O)OC)CCCCC=C12 | -0.82%
C=CCN(C(=O)[C@@H](CCCC)[C@@H](O)c1ccc(Cl)cc1)c1ccccc1 | -5.06%
CC(C)(CNC(=O)c1ccc(Cl)c(S(=O)(=O)N2CCc3ccccc3C2)c1)N1CCOCC1 | 65% (active)
O=S1(=O)c2ccc(N3CCN(Cc4ccccc4F)CC3)cc2Oc2ccccc2CN1Cc1cn(Cc2ccc(Cl)cc2)nn1 | -6.71%
O=C(NC1CCCCN(Cc2ccc(Cl)cc2)C1=O)c1ccc(Br)cc1 (centres undefined) | 12.4%
CN(CCO)c1cccc2c1S(=O)(=O)N(Cc1cn(Cc3ccc(C(F)(F)F)cc3)nn1)Cc1ccccc1O2 | -35.7%
COc1ccc(-n2c(C)cc(C(=O)CSc3nnc(-c4cccs4)o3)c2C)cc1 | 54.9% (active)
COc1ccc(C(=O)OCCN2CCN(C3CN(Cc4cn(Cc5ccccc5F)nn4)S(=O)(=O)C3)CC2)cc1OC (centres undefined) | 18.4%
O=C(CCNC(=O)c1ccc(Cl)cc1)NC1CCCc2ccccc21 (centres undefined) | -32.6%
Cc1ccc(NC(=O)COc2coc(CN3CCc4ccccc4C3)cc2=O)cc1Cl | 8.3%
